# Assay outcomes deposited in PubChem by National Center for Advancing Translational Sciences (NCATS).
# HepG2 tox-1 = counter-screen for TGF-b inhibitors: cytotoxicity in HepG2 cells; HepG2 CAGA-GFP viability, ATP luminescence, 18 h; Potency, µM (titrated, usually from 46.1 µM), for inactives: at the top dose activity change, negative = cytotoxicity, hits mostly cytotoxic; 0.76% of 410,000 active; AID 588856
#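 CellTiter-Glo luminescence gave cytotoxicity after 18 hours at 37 degrees C. The cells were HepG2 CAGA-GFP in 1% FBS DMEM, stimulated with 500 pg/mL TGF-beta after compound addition. %Activity was normalised to no-cell wells (complete cell-killing) and DMSO (no toxicity), and curves were fitted and classified.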
# TGFb inhibitor = blocks TGF-b signaling; HepG2 CAGA-GFP TGF-b/SMAD3 reporter, GFP fluorescence, 18 h; TGF-beta stimulated, 500 pg/mL final; Potency, µM (series often up to 46.1 µM), for the others: at the highest dose activity, negative = inhibition, actives largely listed as inhibitors; 1.2% of 410,000 active; note: % is set by controls: 0 for no effect and ±100 for the full control effect; nearly all actives have a fitted effect of over 65% in size
#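 HEPG2 CAGA-GFP reporter cells (1000/well, DMEM with 1% FBS) received compounds, then recombinant TGF-beta at 500 pg/mL final for 18 hours at 37 degrees C. Per-cell GFP summed per well was normalised to unstimulated and stimulated DMSO controls before curve fitting.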
# ATXN2 expr inh = reduces ATXN2 reporter expression in HEK-293 cells; HEK-293 ATXN2-luciferase reporter, luminescence, 24 h; Potency, µM (doses to about 57 µM), for inactives: at the top dose activity change, negative = inhibition, most hits filed as inhibitors; 0.72% of 360,000 active; AID 1745845; note: % is set by controls: 0 for no effect and ±100 for the full control effect; nearly all actives have a fitted effect of over 55% in size
#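 ATXN2-luciferase reporter cells (luciferase flanked by upstream and downstream ATXN2 gene portions) were treated 24 h at 37 °C with compounds at up to 57 uM. SteadyGlo luminescence gave expression; GF-AFC fluorescence gave viability.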
# Gal4-VP16 FLuc = inhibits Gal4-VP16 luciferase reporter, ROR gamma counter-screen | Drosophila S2 Gal4-VP16 UAS-luciferase, luminescence, 20 h | AID 2546 | Potency, µM (highest dose often 53.6 µM), without a hit: at the highest dose activity, negative = inhibition, usual class: inhibitors | 3.5% of 310,000 active;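 note: Gal4-VP16 expression switched on by copper sulfate through the metallothionein promoter; % is set by controls: 0 for no effect and ±100 for the full control effect; nearly all actives have a fitted effect of over 50% in size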
# RORgamma inh = inhibitors of mouse ROR gamma transcriptional activity. Potency, µM (highest dose often 53.6 µM), for inactives: top-dose activity change, negative = inhibition, hits mostly inhibitors. Drosophila S2 Gal4-RORgamma UAS-luciferase reporter, 20 h. 5.4% of 310,000 active. P51450; note: % is set by controls: 0 for no effect and ±100 for the full control effect; nearly all actives have a fitted effect of over 60% in size
# Target sequence (P51450 whole entry, looked up, the tested form may be a part): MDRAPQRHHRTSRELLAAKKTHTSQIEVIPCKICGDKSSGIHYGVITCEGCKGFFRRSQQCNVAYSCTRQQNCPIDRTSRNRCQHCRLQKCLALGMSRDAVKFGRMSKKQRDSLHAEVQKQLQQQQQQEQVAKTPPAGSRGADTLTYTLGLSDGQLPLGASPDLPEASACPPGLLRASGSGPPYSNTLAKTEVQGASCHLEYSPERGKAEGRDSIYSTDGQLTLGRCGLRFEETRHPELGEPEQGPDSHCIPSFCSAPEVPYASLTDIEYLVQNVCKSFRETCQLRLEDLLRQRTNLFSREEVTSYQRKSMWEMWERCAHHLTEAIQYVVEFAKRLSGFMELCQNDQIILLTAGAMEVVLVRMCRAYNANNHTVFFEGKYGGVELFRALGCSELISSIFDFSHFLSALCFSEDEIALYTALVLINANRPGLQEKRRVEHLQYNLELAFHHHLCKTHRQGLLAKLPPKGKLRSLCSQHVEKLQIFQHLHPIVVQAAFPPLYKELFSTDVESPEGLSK
#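 Drosophila Schneider cells stably carrying a metallothionein-driven Gal4 DBD–ROR gamma fusion and a UAS-Photinus luciferase reporter were exposed to compound for 1 hr, then induced with copper sulfate (700 uM final) for 20 hr at ambient temperature before luminescence reading.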
# ATXN viability = viability counter-screen for ATXN expression inhibitors. S2 cells (HEK-293 line with an ATXN2-luciferase reporter) viability, CellTiter-Fluor protease fluorescence, 24 h. Potency, µM (doses to about 56.7 µM), hits mostly cytotoxic. 0.49% of 400,000 active. AID 651635; note: nearly all actives have a fitted effect of over 40% in size
# TGFb CAGA inh = confirmation of TGF-b signaling inhibitors in HepG2 reporter cells; HepG2 CAGA-GFP TGF-b reporter, GFP fluorescence, 18 h; cells stimulated with TGF-beta, 500 pg/mL; 63% of 1,600 active; Potency, µM (doses to about 46.1 µM), inactives show at the highest dose activity, negative = inhibition, most hits filed as inhibitors; shares compounds with TGFb inhibitor; note: % is set by controls: 0 for no effect and ±100 for the full control effect; nearly all actives have a fitted effect of over 65% in size
# HepG2 tox-2 = counter-screen for TGF-b inhibitors: cytotoxicity in HepG2 cells; shares compounds with TGFb inhibitor; HepG2 CAGA-GFP viability, ATP luminescence, 18 h; cells stimulated with TGF-beta, 500 pg/mL; Potency, µM (series often up to 46.1 µM), for the others: at the top dose activity, negative = cytotoxicity, actives largely listed as inhibitors; 27% of 1,600 active; AID 720535; note: % is set by controls: 0 for no effect and ±100 for the full control effect; nearly all actives have a fitted effect of over 70% in size
# TGFb CCL64 inh = orthogonal confirmation of TGF-b inhibitors in CCL64 cells; Potency, µM (series often up to 46.1 µM), inactives show at the highest dose activity, negative = inhibition, actives largely listed as inhibitors; 41% of 1,600 active; CCL64 CAGA-GFP reporter, TGF-b stimulated, GFP fluorescence, 18 h; shares compounds with TGFb inhibitor; note: nearly all actives have a fitted effect of over 65% in size
# TGFb COP inh = TGF-b inhibition validated with COP promoter | HepG2 COP-GFP TGF-b reporter, GFP fluorescence, 18 h; cells stimulated by added recombinant TGF-beta | 3% of 1,600 active | shares compounds with TGFb inhibitor | AID 720537 | Potency, µM (highest dose often 46.1 µM), for inactives: at the highest dose activity, negative = inhibition, actives largely listed as inhibitors; note: nearly all actives have a fitted effect of over 70% in size
# * = called active by the depositor; i = inactive; ? = inconclusive; nt = not tested or not shown; ! = not active in a repeat. Rows were chosen to be rich in hits. Some 6.1% of all compounds tested hit in one or more screens of this group. Calls come from the whole dose curve; as a rule, active = well fitted curve in the direction sought with a large enough effect; inconclusive = small, poorly fitted or top-dose-only effect, or another doubt; inactive = no such curve, though single readings can be large; an effect the other way counts as inactive or inconclusive. Potency is the fitted concentration of half-maximal effect.
SMILES,HepG2 tox-1,TGFb inhibitor,ATXN2 expr inh,Gal4-VP16 FLuc,RORgamma inh,ATXN viability,TGFb CAGA inh,HepG2 tox-2,TGFb CCL64 inh,TGFb COP inh
COc1ccccc1NC(=O)c1ccc([N+](=O)[O-])o1,13µM*,2.8µM*,-24%,nt,nt,i,?,?,?,25%
Cc1ccc(NC(=O)CNc2ccc(Cl)c(Cl)c2)cc1S(=O)(=O)N(C)C,-25%,10µM*,?,?,?,?,12µM*,?,?,55%
COc1ccccc1Cc1c(-c2ccco2)nc2ccc(Br)cn12,-93%,?,-10%,nt,nt,?,nt,nt,nt,nt
CN(C)c1ccc(CNS(=O)(=O)c2ccc3[nH]c4c(c3c2)CCCCC4)cc1,-41%,?,49%,nt,nt,i,nt,nt,nt,nt
Oc1ccc(C[C@H]2CNC(=S)N2CC2CCCN2C[C@H](Cc2ccccc2)N2C[C@H](Cc3ccc(O)cc3)N(CC3CCCCC3)C2=S)cc1 (stereo not given in full),-52%,5.6µM*,?,nt,nt,?,15µM*,?,4.1µM*,30%
O=C(NCc1nnc(SCc2ccc(F)cc2)n1-c1ccc(F)cc1)C12CC3CC(CC(C3)C1)C2,0%,16µM*,-6%,-6%,11%,i,?,?,?,47%
C=CCN(c1ccccc1)S(=O)(=O)c1cccc(C(=O)Nc2ccncc2)c1,-18%,-23%,-24%,nt,nt,i,nt,nt,nt,nt
CCCOc1ccc(N2C(=O)CC(N(Cc3ccccc3)N=O)C2=O)cc1 (stereo not given),-1%,-12%,-22%,?,18%,i,nt,nt,nt,nt
O=C1CC(c2ccc(F)cc2)Sc2ccccc2N1 (stereo not given),-48%,-1%,20%,-5%,6%,i,nt,nt,nt,nt
COc1ccc(CNC(=O)C[C@H]2C[C@H](C(=O)N3CCCCC3)[C@@]3(CCc4ccccc4)c4[nH]c5ccc(Cl)cc5c4CCN3C2=O)cc1OC,-3%,6.3µM*,-3%,nt,nt,?,8.2µM*,-17%,6.5µM*,33%
COc1ccc(S(=O)(=O)n2nc(-c3ccc(Cl)cc3)cc2N)cc1,-18%,13µM*,-34%,-4%,-1%,?,?,?,?,32%
